From PubChem BioAssay
Rows were chosen to be rich in hits. Some 2.4% of all compounds tested hit in one or more screens of this group.
LT uptake inh: qHTS Assay for Anthrax Lethal Toxin Internalization; Cells, anthrax lethal toxin internalization, FRET ratio (460/530); Potency, µM (highest dose often 40 µM), usual class: inhibitors; 70,000 tested, 0.67% active; further: nearly all actives have a fitted effect of over 50% in size
AmpC nodet inh: Promiscuous and Specific Inhibitors of AmpC Beta-Lactamase (assay without detergent). 71,000 tested, 1.8% active. AmpC nitrocefin hydrolysis, absorbance 480 nm, no detergent. AID 585, 2007. P00811. Potency, µM (highest dose often 28.7 µM)
Target sequence (P00811 whole entry, looked up): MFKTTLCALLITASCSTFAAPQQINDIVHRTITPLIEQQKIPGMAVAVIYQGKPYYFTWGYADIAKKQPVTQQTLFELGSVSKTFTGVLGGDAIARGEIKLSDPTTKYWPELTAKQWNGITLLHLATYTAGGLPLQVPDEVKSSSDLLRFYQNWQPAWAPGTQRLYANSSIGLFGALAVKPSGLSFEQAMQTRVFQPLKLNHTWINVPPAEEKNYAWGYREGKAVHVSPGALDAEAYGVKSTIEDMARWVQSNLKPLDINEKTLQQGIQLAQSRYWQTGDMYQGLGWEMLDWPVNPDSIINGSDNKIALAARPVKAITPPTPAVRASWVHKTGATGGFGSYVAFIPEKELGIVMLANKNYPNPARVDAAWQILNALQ
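Enzyme, pH 7.0 phosphate. Compound titrations were pre-incubated with AmpC for 15 min at room temperature before nitrocefin (stock 800 uM) addition; product formation was recorded at 480 nm every 20 s for 4 min.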
AmpC inh det: Promiscuous and Specific Inhibitors of AmpC Beta-Lactamase (assay with detergent) | P00811 | purified AmpC, nitrocefin hydrolysis with detergent | Potency, µM (top dose mostly 28.7 µM) | 71,000 tested, 0.09% active | AID 584, 2007; active means well fitted curve in the direction sought with a large enough effect; inconclusive means small, poorly fitted or top-dose-only effect
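E. coli AmpC (5.3 nM) in 20 mM phosphate pH 7.0 with 0.01% Triton X-100, preincubated 15 min RT with compound; nitrocefin (2 uL of 800 uM stock) hydrolysis followed by 480 nm absorbance every 20 s over 4 min.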
SmPrx2 inh: Schistosoma Mansoni Peroxiredoxins (Prx2) | S. mansoni Prx2 activity coupled to TGR/GSH (TGR is thioredoxin glutathione reductase), NADPH fluorescence loss, qHTS | Potency, µM | AID 448, 2006 | 65,000 tested, 0.07% active | Schistosoma mansoni peroxiredoxin 2 (Prx2)
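Prx2 activity was followed as the loss of NADPH fluorescence (ex 365/em 450 nm), read every 30 sec for 8 min after H2O2 start. The enzyme mix (50 nM Prx2, 25 nM TGR, GSH, NADPH; pH 7.4 phosphate buffer) was incubated with compound for 15 min at room temperature first.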
Large screens that a line does not name were inactive; [ ] = remark or other dose. Unless noted, the call rests on the fitted dose curve.

O=C(O)c1nnsc1-c1ccc(-c2snnc2C(=O)O)cc1	none
O=C(Nc1ccc([N+](=O)[O-])cc1Cl)c1cc(Cl)ccc1O	LT uptake inh 0.25µM
CCOc1ccc2nc(NC(=O)Nc3cccs3)sc2c1	LT uptake inh inconclusive, AmpC nodet inh 3.2µM[single pt active]
CCN(CCCNC(=O)Cn1ncc2c(=O)oc3ccccc3c21)c1cccc(C)c1	AmpC nodet inh 2µM[single pt active]
COc1cccc(NC(=O)c2nnn(CCc3ccccc3)c2N)c1	LT uptake inh inconclusive, AmpC nodet inh 4µM[single pt active]
COc1ccc(OC)c(NS(=O)(=O)c2ccc(NC(=O)C3COc4ccccc4O3)cc2)c1 (configuration not stated)	LT uptake inh inconclusive, AmpC nodet inh 10µM (no result: SmPrx2 inh)
COc1ccccc1-c1nccc(NCc2cccs2)n1	none (no result: SmPrx2 inh)
O=C1C=CC2=C3c4cc(O)c(O)cc4C[C@@]3(O)COC2=C1O	LT uptake inh 25.1µM, AmpC nodet inh 15.8µM
CCCN(CCC)c1c([N+](=O)[O-])cc(C(F)(F)F)cc1[N+](=O)[O-]	LT uptake inh 5µM (no result: SmPrx2 inh)
Oc1ccc(CN2CCN(Cc3ccccc3)CC2)c2cccnc12	LT uptake inh inconclusive
O=C(O)/C=C\c1cnc[nH]1	none
CCOC(=O)c1c(-c2ccc(C)o2)csc1NC(=O)CSc1nnnn1-c1ccccc1	LT uptake inh inconclusive, AmpC nodet inh 13µM
CC[C@@H]1CN2CCc3cc(OC)c(OC)cc3[C@H]2C[C@@H]1C[C@@H]1NCCc2cc(OC)c(OC)cc21	none (no result: LT uptake inh, AmpC nodet inh, AmpC inh det)
O=C(c1ccco1)N1CCN(c2ncnc3c2cnn3-c2ccccc2)CC1	none (no result: LT uptake inh)
O=C(NCc1ccccc1)c1noc2c1CCCC2	none
Cc1ccc2c(c1)N(CC(=O)NCCN1CCOCC1)C(=O)CO2	none
COCCCNC(=O)c1ccc(CS(=O)(=O)c2ccc(OC)cc2)o1	AmpC nodet inh 4µM[single pt active]
O=C(NCc1cccs1)c1cc2c(s1)-c1ccccc1OC2	LT uptake inh inconclusive, AmpC nodet inh 16µM
Cc1cc(/C=N/n2cnnc2)c(C)n1-c1ccc(OCc2ccc(F)cc2)cc1	LT uptake inh 13µM
COc1cc(NC(=O)c2nnn(Cc3ccc(SC)cc3)c2N)cc(OC)c1	LT uptake inh inconclusive, AmpC nodet inh 4µM[single pt active]
CN(C)S(=O)(=O)c1ccc(-c2ccccc2)cc1	LT uptake inh 7.9µM (no result: SmPrx2 inh)
CC(=O)c1cccc(NC2c3ccccc3C(=O)N2Cc2ccc3c(c2)OCO3)c1 (configuration not stated)	AmpC nodet inh 4µM[single pt active]
Nc1nc(N)nc(CCCCc2nc(N)nc(N)n2)n1	none
CCOc1ccc2nc(NC(=O)COC)sc2c1	none
CN(C)CCCn1cc(C2=C(c3c[nH]c4ccccc34)C(=O)NC2=O)c2ccccc21	LT uptake inh 0.4µM
CCc1cc2cc(C(=O)N3CCN(Cc4ccccc4)CC3)sc2s1	LT uptake inh 13µM (no result: SmPrx2 inh)
Nc1nc(CC(=O)O)cs1	none (no result: SmPrx2 inh)
CCOC(=O)C1CCCN(CCC(=O)Nc2cccc(F)c2)C1 (configuration not stated)	none
COc1cccc(-c2cncnc2-n2ccnc2)c1	none
CC1=CC(C)(C)N(C(=O)CN2C(=O)c3ccccc3C2=O)c2ccccc21	LT uptake inh 6.3µM (no result: SmPrx2 inh)
COc1cccc(OC)c1C(=O)Nc1c(C)n(C)n(-c2ccccc2)c1=O	none
CC(C)CNC(=O)c1noc2c1CCCC2	AmpC nodet inh 4µM[single pt active]
Cc1csc(NC(=O)CCCSc2nc3ccccc3s2)n1	none
O=C(CSc1nc(-c2ccc(F)cc2)cs1)NC(=O)NCc1ccco1	AmpC nodet inh 3.2µM
c1ccc(C(CN2CCOCC2)c2ccccc2)cc1	none
N[C@H](Cc1c[nH]c2ccccc12)P(=O)(O)O	none
CO[C@H]1COC(=O)C/C=C\[C@H](C)COC(=O)[C@@H](C)NC(=O)C/C=C\[C@@H]1C	none (no result: AmpC nodet inh, AmpC inh det, SmPrx2 inh)
